# Screening data: PubChem, National Center for Advancing Translational Sciences (NCATS)
# IDH1 R132H inh: inhibitors of human mutant IDH1 R132H; 390,000 tested, 0.093% active; O75874; Potency, µM (doses to about 76.6 µM), inactives show at the top dose activity change, negative = inhibition, actives largely listed as inhibitors; IDH1-R132H enzyme, NADPH consumption, diaphorase/resazurin fluorescence; further: on the % scale 0 is the no-effect control and ±100 the full control effect; nearly all actives have a fitted effect of over 65% in size
# Target sequence (O75874 whole entry R132H, stated change not applied): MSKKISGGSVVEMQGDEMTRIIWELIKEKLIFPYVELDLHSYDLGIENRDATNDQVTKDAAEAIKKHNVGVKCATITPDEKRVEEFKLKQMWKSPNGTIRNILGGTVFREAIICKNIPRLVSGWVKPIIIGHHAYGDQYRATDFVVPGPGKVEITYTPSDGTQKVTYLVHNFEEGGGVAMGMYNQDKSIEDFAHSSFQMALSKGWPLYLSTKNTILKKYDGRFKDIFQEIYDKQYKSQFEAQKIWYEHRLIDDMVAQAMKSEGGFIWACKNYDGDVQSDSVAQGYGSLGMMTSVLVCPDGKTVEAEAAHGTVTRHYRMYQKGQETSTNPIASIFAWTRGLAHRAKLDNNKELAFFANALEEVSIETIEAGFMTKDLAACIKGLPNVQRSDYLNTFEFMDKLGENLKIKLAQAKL
#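 IDH1-R132H (0.5 ug/mL) preincubated 30 min with compound, then NADPH (0.016 mM) and alpha-KG (2 mM) added; 80 min at RT, pH 7.5. Remaining NADPH coupled via diaphorase/resazurin to fluorescence (540/590 nm); concentration-response curves normalized to no-enzyme control.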
# A-T KAP1 phos: potential ataxia-telangiectasia treatments restoring KAP-1 phosphorylation. F2112 A-T fibroblasts, KAP-1 phosphorylation AlphaLISA; neocarzinostatin DNA damage 30 min before lysis. Potency, µM (doses to about 57.5 µM), without a hit: top-dose activation, most hits filed as activators. 320,000 tested, 0.19% active. AID 485349; further: % of control where 0% means no effect; nearly all actives have a fitted effect of over 45% in size
#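 ATM-like activity read as KAP-1 phosphorylation via AlphaLISA donor/acceptor antibody pairs after lysis and 6 hr at 25C. Cells were ATM-null patient fibroblasts (F2112, hTERT), dosed 60 min, then exposed to the DSB inducer NCS for 30 min.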
# HTT aggregate: inhibitors of mutant huntingtin aggregate formation in PC12 cells | PC12 HttQ103-GFP aggregates, Acumen cytometry, 40 h | 220,000 tested, 1.1% active | Potency, µM (titrated, usually from 46.1 µM), for the others: at the highest dose activity change, negative = inhibition, hits mostly inhibitors; further: on the % scale 0 is the no-effect control and ±100 the full control effect; nearly all actives have a fitted effect of over 60% in size
#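 PC12/HTTQ103-GFP, ecdysone-inducible; teb 100 nM; cpd qHTS titration; GFP aggregates read on laser cytometer, Ex 488/Em 500-530 nm.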
# NPSR antagonist: antagonists of human neuropeptide S receptor cAMP signaling. Q6W5P4. CHO-NPSR cells, cAMP TR-FRET, antagonist mode. Potency, µM (top dose mostly 38.3 µM), inactives show at the highest dose activity change, negative = inhibition, actives largely listed as inhibitors. 220,000 tested, 1% active. AID 1461; further: on the % scale 0 is the no-effect control and ±100 the full control effect; nearly all actives have a fitted effect of over 50% in size
# HTT ATP protect: protects HTT-Q103 PC12 cells, measured by ATP; AID 1471; Potency, µM (series often up to 56.4 µM), without a hit: cytoprotection (ATP increase), usual class: activators; 230,000 tested, 0.14% active; PC12 HTT-Q103 induced, cytoprotection, ATP luminescence, 40 h; further: % of control where 0% means no effect; nearly all actives have a fitted effect of over 45% in size
#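 Rat PC12, Q103 Htt exon1-GFP fusion, ecdysone promoter; tebufenozide inducer 100 nM final; compound titration; qHTS, 1500 cells/well; ATPlite luminescent read.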
# An asterisk follows results filed as active; ? = inconclusive; nt = not tested or not shown; ! = not active in a repeat; [ ] = another dose, or the depositor's remark. Compounds with a hit are over-represented: about 1.1% of the library has one in this group of screens. The call rests on the fitted dose curve; in most records, active means well fitted curve in the direction sought with a large enough effect; inconclusive means small, poorly fitted or top-dose-only effect, or another doubt; inactive means no such curve, though single readings can be large; an effect the other way counts as inactive or inconclusive. Potency means the concentration at half of the fitted maximal effect.
SMILES,IDH1 R132H inh,A-T KAP1 phos,HTT aggregate,NPSR antagonist,HTT ATP protect
Cc1cc2c(cc1C)C(=O)NC(C)(C)C2,8.7%,nt,10µM*,-11.4%[46.1 µM],-2.9%
Cn1nc(-c2ccc(Cl)cc2)nc2c(=O)n(C)c(=O)nc1-2,nt,18.9%,?,1µM*,-96.4%
Cc1cc(C)n(-c2nc(NCCN(C)C)c3c4c(sc3n2)CCCC4)n1,7.6%,39.8µM*,?,?,-97.7%[10 µM]
Oc1cc(O)c2c(c1)O[C@@H](c1ccc(O)c(O)c1)[C@H](O[C@@]1(c3cc(O)c(O)c(O)c3)Oc3cc(O)cc(O)c3[C@H](O)[C@@H]1O)C2,nt,nt,nt,nt,-7.9%[10 µM]
CC1CCCCC1n1c(=S)[nH]c2ccccc2c1=O (configuration not stated),3.2%,3.6%,20µM*,?,-2.0%[0.074 µM]
CCOC(=O)C1CCN(C(=O)Cn2nc(CC)n3c(cc4sccc43)c2=O)CC1,4.2%,nt,nt,nt,nt
Nc1ncnc2c1ncn2[C@@H]1O[C@H](CO)[C@H](O)[C@H]1O,nt,nt,nt,-10.4%[46.1 µM],nt
Cc1ccc(OCCCCn2cnc3ccccc32)c(C)c1,5.0%,nt,3.16µM*,-9.2%[46.1 µM],-152.6%
CC(C)c1onc(C(=O)NCCc2ccccc2)c1[N+](=O)[O-],-16.8%,-1.2%,-4.8%,12.1%,11.6%
O=C1C(=O)c2ccc(-c3ccccc3)cc2-c2ccccc21,6.7%,?,4.47µM*,3.98µM*,-97.2%[10 µM]
COc1ccc(C(=O)CSc2nc3ncccc3[nH]2)cc1OC,0.5%,0.794µM*,4.7%[9.22 µM],5.3%,-8.8%[10 µM]
CCOC(=O)C1CCN(C(=O)c2cc3ccc(OC)cc3[nH]2)CC1,1.2%,-2.6%,nt,nt,nt
CCC(C)Sc1cccc(-c2nc3ccc(C)cn3c2NCc2ccccc2)c1 (configuration not stated),9.2%,22.4µM*,nt,nt,nt
Cc1ccccc1-n1nc(C)c2c(C(=O)NN)cc(-c3ccncc3)nc21,?,2.2%,-3.6%,4.1%,-49.2%
O=C(CSc1nnc2[nH]c(=O)cc(-c3ccccc3)n12)Nc1cc(C(F)(F)F)ccc1Cl,-1.2%,nt,nt,nt,nt
Cc1cc(C)c2cccc(N)c2n1,4.6%,-6.8%,10.3%[9.22 µM],-7.5%,3.5%[10 µM]
CCCCN(c1ccccc1)c1ncnc2nc[nH]c12,7.7%,2.0%,?,-11.4%,-2.3%
CCOc1ccc(/C=C/c2c([N+](=O)[O-])c(=O)n(C)c(=O)n2C)cc1,3.0%,-3.3%,-18.5%,-10.7%,7.94µM*
CC(=O)c1cccc(NC(=O)COc2cc3oc(=O)c(CC(C)O)c(C)c3cc2Cl)c1 (configuration not stated),-4.0%,1.9%,3.55µM*,?,13.7%[10 µM]
COc1ccc(Br)cc1CNC(=O)c1cc(=O)[nH]c2ccc(S(=O)(=O)N3CCCCC3)cc12,-13.1%,nt,nt,nt,nt
CCCc1cc(COC)c(C#N)c(=O)[nH]1,nt,nt,nt,nt,-7.3%[10 µM]
COC(CNC(=O)c1ccc(N2CCc3ccccc32)c([N+](=O)[O-])c1)OC,3.8%,-10.7%,11.2µM*,-28.8%,15.5%[10 µM]
COC(=O)c1cc(OC)c(OC)cc1NC(=O)CN1CCCCC1,4.8%,-1.0%,0.631µM*,-1.7%[46.1 µM],-0.2%[0.074 µM]
CCN(CC)c1ccc(/C=N/N2CCN(Cc3ccc(C)cc3)CC2)c(O)c1,-0.3%,0.3%,0.631µM*,-2.3%[46.1 µM],-13.6%
COc1ccc(-c2nn(-c3ccccc3)cc2/C=N/NC(=O)c2ccc3c(c2)OCO3)cc1,nt,1.3%,?,-17.6%[46.1 µM],9.2%
SMILES,IDH1 R132H inh,A-T KAP1 phos,HTT aggregate,NPSR antagonist,HTT ATP protect
CCCCCCCCCCCCCC[n+]1ccc(C)cc1,nt,nt,22.4µM*,nt,-97.4%
NNC(=O)c1ccc(N2CCc3ccccc32)c([N+](=O)[O-])c1,-3.9%,-20.6%,-8.7%,-20.6%,14.7%[10 µM]
CC(=O)c1ccc(NC(=S)NC(=O)/C=C/c2ccc(F)cc2)cc1,2.0%,3.16µM*,nt,nt,nt
COc1ccc(Cn2c(=O)c3cccnc3n(CC(=O)Nc3c(C)cc(C)cc3C)c2=O)cc1,4.6%,nt,nt,nt,nt
COc1ccc2c(c1)c1ncn(Cc3ccco3)c(=O)c1n2C,2.3%,6.5%,10µM*,-9.2%[46.1 µM],-29.4%
Cc1ncc(CO)c2c1Oc1nc(-c3ccccc3)nc(SCC(=O)N(C)c3ccccc3)c1C2,nt,12.0%,nt,nt,nt
O=C1CCSc2ccc(Cl)cc2N1Cc1cccc(Cl)c1,2.3%,38.7%,22.4µM*,?,-4.6%[10 µM]
COc1cc2c(C)nc3c(c(C)nn3-c3ccccc3)c2cc1OC,1.0%,-0.1%,-1.8%[9.22 µM],-29.6%,-21.4%[10 µM]
O=C1CSC(=S)N1N=Cc1ccccc1O,-2.6%,nt,nt,nt,nt
CC(=O)O[C@H]1CC[C@]2(C)C(=CC[C@H]3[C@H]4C[C@H]5O[C@]6(CC[C@H](C)CN6)[C@H](C)[C@@H]5[C@]4(C)CC[C@@H]32)C1,nt,nt,nt,nt,-2.6%[10 µM]
COc1cccc(NC(=S)N(CCCN2CCOCC2)Cc2cn(C)c3ccccc23)c1,3.3%,-3.8%,11.2µM*,-9.9%,-52.9%[10 µM]
O=C(O)CCCCC1SCC2NC(=O)NC21 (configuration not stated),-13.7%,-0.7%,13.6%[9.22 µM],-12.4%,12.6µM*!
CCOC(=O)N1CCc2c(sc(NCc3cccc(F)c3)c2C(=O)Nc2ccc(OC)cc2OC)C1,15.9%,nt,nt,nt,nt
C=CCn1c(SCC(=O)Nc2ccc(N3CCOCC3)cc2)nnc1-c1ccncc1,-7.3%,-6.3%,nt,nt,nt
COc1ccc(OC)c2sc(NC(=O)c3ccc(S(=O)(=O)N4CCCC4)cc3)nc12,12.2%,nt,nt,nt,nt
CCOc1ccc(NC(=O)Cn2cc(C(=O)c3ccccc3)c(=O)c3cc4c(cc32)OCCO4)cc1,3.3%,nt,nt,nt,nt
CCOC(=O)c1ccc(N2CCN(c3ccccc3F)CC2)c(NC(=O)Nc2ccc(Cl)c(Cl)c2)c1,-0.9%,nt,nt,nt,nt
CCNC(=S)N(CCc1c(C)[nH]c2ccc(Cl)cc12)Cc1cccnc1,4.8%,?,nt,nt,nt
